The text below walks through data of PubChem BioAssay (NCI).

This is part of a sample that, as a whole, favours compounds with a hit. Of some 83,000 tested, about 20% had one in any assay.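 A percent growth of 40 corresponds to 60% growth inhibition; 0 means no net growth; -100 means all cells died. Active threshold: below 10.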 Active and inactive are the calls of the source.

One test concerns ACHN renal. Description: NCI-60 one-dose screen, 48 h (100 = growth as untreated, 0 = no growth, -100 = all killed). To be noted: 10 µM unless noted.
With `Cc1cc2c(-c3nc4ccccc4n3C)c(O)c(O)cc2c(O)c1-c1c(C)cc2c(-c3nc4ccccc4n3C)c(O)c(O)cc2c1O`, the growth is 89.1% (inactive).
On to `COc1ccc2sc(-n3nc4nc5n(c(=O)c4c3N)-c3ccccc3Sc3ccccc3-5)nc2c1`, for which the growth was 72.3% (inactive).
As for `CC(=O)Nc1ccc(C(=O)/C=C/c2ccc(N(C)C)cc2)cc1`, the growth is 103% (inactive).
Still for that read-out and setting: under `CCCC(=O)NNc1[nH]c(-c2ccc(OC)cc2)cc1C(=O)OCC` stands 73.1% (inactive); under `O=C(/C(Br)=C/c1ccccc1)c1ccccc1`, -71.3% (active); under `C/C=C(/C)C(=O)OC1C=C(CO)C(=O)C(OC(=O)C(C)(O)C(C)Cl)C1C(C)C` (stereo unspecified), -96.7% (active).
Still for that read-out and setting: under `CC([C@H]1CC=C2C3CCC4=C[C@@H](N(C)C)CC[C@]4(C)C3CC[C@@]21C)N(C)C` (stereo partly specified) stands 48.1% (inactive).
With `COc1ccc(/C=C2\SC(=O)N(Cc3cc(=O)oc4ccc(OC)cc34)C2=O)cc1`, the growth was 92.7% (inactive).
Same read-out and setting: the same measure for `CCCCCc1ccnc(CC(=O)c2ccc(OC)cc2)c1`: 93.2% (inactive); for `CCCCCCCCCCCCCCCCCC1=NCCN1CS(=O)(=O)O`: 47.7% (inactive).
Same read-out and setting: the same measure for `CC1Cc2cc(F)ccc2-n2cccc21` (stereo unspecified): 106% (inactive); for `CC/C(=N\Nc1nc2ccccc2n1C)c1ccccn1`: 0.59% (active); for `O=C(CN1C(=O)NC(c2ccccc2)(c2ccccc2)C1=O)c1ccc(N2CCCC2)cc1`: 89.9% (inactive).
The same measure, in the same setting: the same measure for `Cc1sc(NC(=O)c2ccc(C(C)(C)C)cc2)c(C(=O)O)c1C`: 38.8% (inactive); for `C#CCCCCCCC[C@@H]1OC(=O)[C@H]([C@@H](C)CC)NC(=O)[C@H]([C@@H](C)CC)NC(=O)CC(=O)[C@@H]1C`: 94% (inactive).
In the case of `CCOC1=C(Cl)C(=O)C(OCC)=C(Cl)C1=O`, the growth is 106% (inactive).
Consider `O=C1C(=O)c2ccccc2C(O)=C1CCCc1ccc(Oc2ccccc2)cc1`, for which the growth is 59.4% (inactive).
Still for that read-out and setting: under `CCOc1ccc2nc3ccc(Cl)cc3nc2c1` stands 94.6% (inactive); under `CC[n+]1c(C)ccc2cc(C)ccc21`, 106% (inactive).
For the compound `COC(=O)/C(Br)=C/c1c[nH]c2ccc(Br)cc12`, the growth was 86.7% (inactive).
Still for that read-out and setting: the same measure for `CC(=O)c1ccc2c(c1)c1ccccc1n2C`: 110% (inactive).
Same read-out and setting: the same measure for `Cc1ccc([C@@H]2C[C@H](O)Cc3ccccc3N2)s1`: 104% (inactive); for `COC(=O)/C=C/c1cc(O)c2oc(-c3ccc(O)c(O)c3)c(C(=O)OC)c2c1`: 30.2% (inactive).
On the same count and under the same terms, the same measure for `CC1=C(C)C[C@]2(C(=O)O[C@H]3CCCC[C@@H]32)[S@](=O)C1`: 120% (inactive); for `CCOC(=O)C1=NN(c2ccccc2)C2=NC(=O)/C(=C\c3cn(-c4ccccc4)nc3-c3cc4ccccc4o3)C(=O)N12`: 94.8% (inactive); for `COc1cc2c(/C=C3\C(=O)Nc4ccc(Br)cc43)c(Cl)n(C)c2cc1C`: 29.5% (inactive).
`COc1cc2c(cc1OC)C(Cc1cc(OC)c(OC)cc1[N+](=O)[O-])=NCC2`: the growth is 85.2% (inactive).
Turning to `COc1ccc(-c2nc(SCC(C)C)nc(Nc3ccc([N+](=O)[O-])cc3)c2C#N)cc1`, the growth is 41.7% (inactive).
Still for that read-out and setting: the same measure for `O=C(/C=C/c1c[nH]c2ccccc12)c1cc2ccccc2o1`: 103% (inactive); for `O=C(CBr)OCc1ccc([N+](=O)[O-])o1`: 89.6% (inactive).
On the same count and under the same terms, the same measure for `C/C=C(/C)C(=O)OC1C=C(CO)C(=O)C(OC(=O)C2(C)OC2C)C1C(C)C` (stereo unspecified): -96.8% (active).
On the same count and under the same terms, under `O=C(Nc1ccc(Cl)c(Cl)c1)O/N=C\c1c(Cl)ccc([N+](=O)[O-])c1Cl` stands -59.5% (active); under `Oc1ccc(CN(Cc2ccc(C(F)(F)F)cc2)Cc2ccc(O)c3ncccc23)c2cccnc12`, 9.38% (active); under `COc1cc(-c2nc(/C=C3/C(=O)Nc4ccccc43)c3ccccn23)cc(OC)c1OC`, 58.6% (inactive).

The next test relates to CAKI-1 renal. Described as above. To be noted: 10 µM unless noted.
For the compound `COc1ccc2sc(-n3nc4nc5n(c(=O)c4c3N)-c3ccccc3Sc3ccccc3-5)nc2c1`, the growth was 57.7% (inactive).
Same read-out and setting: under `CC(=O)Nc1ccc(C(=O)/C=C/c2ccc(N(C)C)cc2)cc1` stands 97% (inactive).
Same read-out and setting: under `CCCC(=O)NNc1[nH]c(-c2ccc(OC)cc2)cc1C(=O)OCC` stands 91.1% (inactive); under `O=C(/C(Br)=C/c1ccccc1)c1ccccc1`, -28.4% (active); under `C/C=C(/C)C(=O)OC1C=C(CO)C(=O)C(OC(=O)C(C)(O)C(C)Cl)C1C(C)C` (stereo unspecified), -44.5% (active).
Still for that read-out and setting: the same measure for `CCCCCCCCCCCCCCCC[n+]1cccc(C#N)c1`: 73% (inactive); for `COc1ccc2cnc(N)c(C#Cc3cc(C(=O)Nc4ccc(CN5CCN(C)CC5)c(C(F)(F)F)c4)cnc3C)c2c1`: 33.9% (inactive).
Consider `CCCCCc1ccnc(CC(=O)c2ccc(OC)cc2)c1`, for which the growth was 104% (inactive).
Regarding `CCCCCCCCCCCCCCCCCC1=NCCN1CS(=O)(=O)O`, the growth was 17.3% (inactive).
The same measure, in the same setting: the same measure for `COc1ccc(OC)c(Cn2cc3c(c2)-c2oncc2CC3)c1`: 12.5% (inactive); for `CC/C(=N\Nc1nc2ccccc2n1C)c1ccccn1`: 2.28% (active); for `O=C(CN1C(=O)NC(c2ccccc2)(c2ccccc2)C1=O)c1ccc(N2CCCC2)cc1`: 70.5% (inactive).
Take `Cc1sc(NC(=O)c2ccc(C(C)(C)C)cc2)c(C(=O)O)c1C`: the growth is 41.9% (inactive).
On the same count and under the same terms, the same measure for `C#CCCCCCCC[C@@H]1OC(=O)[C@H]([C@@H](C)CC)NC(=O)[C@H]([C@@H](C)CC)NC(=O)CC(=O)[C@@H]1C`: 71.4% (inactive); for `CCOC1=C(Cl)C(=O)C(OCC)=C(Cl)C1=O`: 109% (inactive); for `O=C1C(=O)c2ccccc2C(O)=C1CCCc1ccc(Oc2ccccc2)cc1`: 43.3% (inactive).
The same measure, in the same setting: the same measure for `CCOc1ccc2nc3ccc(Cl)cc3nc2c1`: 124% (inactive).
For `CC[n+]1c(C)ccc2cc(C)ccc21`, the growth is 113% (inactive).
The same measure, in the same setting: under `COC(=O)/C(Br)=C/c1c[nH]c2ccc(Br)cc12` stands 69.1% (inactive); under `CC(=O)c1ccc2c(c1)c1ccccc1n2C`, 73.5% (inactive); under `Cc1ccc([C@@H]2C[C@H](O)Cc3ccccc3N2)s1`, 94.8% (inactive).
The same measure, in the same setting: the same measure for `COC(=O)/C=C/c1cc(O)c2oc(-c3ccc(O)c(O)c3)c(C(=O)OC)c2c1`: 19.9% (inactive).
On the same count and under the same terms, under `COc1cc2c(/C=C3\C(=O)Nc4ccc(Br)cc43)c(Cl)n(C)c2cc1C` stands 69.7% (inactive); under `COc1cc2c(cc1OC)C(Cc1cc(OC)c(OC)cc1[N+](=O)[O-])=NCC2`, 87.9% (inactive); under `O=C(Nc1ccc(Cl)c(Cl)c1)O/N=C\c1c(Cl)ccc([N+](=O)[O-])c1Cl`, 7.78% (active).
On to `Oc1ccc(CN(Cc2ccc(C(F)(F)F)cc2)Cc2ccc(O)c3ncccc23)c2cccnc12`, for which the growth is 5.6% (active).
On the same count and under the same terms, the same measure for `COc1cc(-c2nc(/C=C3/C(=O)Nc4ccccc43)c3ccccn23)cc(OC)c1OC`: 58.2% (inactive).
